Reference: the supplement of paper PMC11219838
Unmarked numbers belong to inactive results.

system: Caenorhabditis elegans L1 (N2); assay: survival and reproduction score of C. elegans L1 (0: 0-10 living worms, 1: 11-20, 2: 21-50, 3: >50, 4: overgrown) (score 0-4); higher = more worms, less nematicidal, active = 1 or less; extreme values may be limits of the assay; conditions: 60 µM; 6 days; temperature: 20 °C
Procedure, shortened: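 After compound was pinned to 60 µM final (0.6% v/v DMSO) into wells with roughly 20 synchronized C. elegans N2 L1s and E. coli HB101 in liquid NGM, the sealed 96-well plates were shaken at 200 rpm for 6 days at 20 °C. Under a dissection microscope, survival and reproduction were graded ordinally by living worms per well. A grade of 0 stood for 0–10 worms and 4 for overgrown, starved wells; two biological replicates were averaged.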

Compound | survival and reproduction score
CC(C)(C)C(=O)Nc1ccccc1-c1nc(-c2ccncc2)no1 | 4
CCOC(=O)c1ccc(NC(=O)c2ccccc2-c2nc(-c3cccc(C)c3)no2)cc1 | 4
Cc1ccccc1OCc1nc(-c2cccc(C(F)(F)F)c2)no1 | 4
COc1ccccc1OCc1nc(-c2ccccc2)no1 | 4
COc1ccccc1-c1nnc(SCC(=O)Nc2ccccc2Cl)o1 | 4
O=C(CSc1nnc(-c2ccc(Cl)cc2)o1)Nc1ccc(F)cc1 | 4
COc1ccc(-c2noc(COc3ccc(Cl)cc3Cl)n2)cc1 | 4
COc1ccc(-c2nnc(SCc3c(Cl)cccc3Cl)o2)cc1 | 4
Ic1ccc(CSc2nnc(-c3ccccc3)o2)cc1 | 4
FC(F)(F)c1cccc(-c2noc(-c3ccccc3Cl)n2)c1 | 3
CCOc1nc(-c2ccc(C)cc2)ccc1-c1noc(-c2ccncc2)n1 | 4
COc1cccc(OCc2nc(-c3cccc(C)c3)no2)c1 | 4
CC(C)(C)c1ccc(-c2nc(-c3ccncc3)no2)cc1 | 0 (active)
CCC(=O)Nc1ccccc1-c1nc(-c2cccnc2)no1 | 4
Clc1ccc(OCc2nc(-c3ccncc3)no2)cc1 | 4
CCOc1ccc(-c2nc(-c3ccccc3)no2)cc1 | 4
COC(=O)c1ccc(NC(=O)CSc2nnc(-c3ccc(Cl)cc3Cl)o2)cc1 | 4
CCCC(=O)Nc1ccccc1-c1nc(-c2ccncc2)no1 | 4
COc1ccc(-c2noc(-c3ccc(C)cc3)n2)cc1 | 3
Cc1ccc(-c2noc(-c3ccccc3C)n2)cc1 | 0 (active)

Compound | survival and reproduction score
Cc1ccc(-c2noc(COc3ccc(Cl)cc3C)n2)cc1 | 2
COc1ccccc1-c1nnc(SCC(=O)OCc2ccccc2)o1 | 4
CCCOc1ccc(-c2ccc(-c3nc(-c4ccccn4)no3)cc2)cc1 | 4
O=C(CSc1nnc(-c2ccc(Cl)cc2)o1)NC1CCCCC1 | 4
CC(C)Oc1cccc(-c2nc(-c3ccccn3)no2)c1 | 4
Brc1ccc(OCc2nc(-c3cccs3)no2)cc1 | 4
COc1ccc(-c2nnc(SCC(=O)Nc3cc(Cl)ccc3C)o2)cc1 | 4
Brc1ccccc1-c1nc(-c2ccncc2)no1 | 0 (active)
Clc1cc(Cl)c(OCc2nc(-c3ccncc3)no2)cc1Cl | 4
Brc1ccc(CSc2nnc(-c3ccco3)o2)cc1 | 0 (active)
Cc1ccc(-c2nnc(SCC(=O)Nc3cc(C)ccc3C)o2)cc1 | 4
O=C(CSc1nnc(-c2cccnc2)o1)c1ccc(Br)cc1 | 4
COc1ccc(-c2nnc(SCc3ccccc3)o2)cc1 | 4
c1csc(-c2nnc(-c3cccs3)o2)c1 | 2
Cc1cc(C)cc(NC(=O)CSc2nnc(-c3ccccc3)o2)c1 | 4
CN(C)C(=O)c1ccccc1-c1nc(-c2ccc(Cl)cc2)no1 | 4
COc1cccc(NC(=O)c2ccccc2-c2nc(-c3ccc(F)cc3)no2)c1 | 4
CNC(=O)c1ccccc1-c1nc(-c2ccccc2Cl)no1 | 4
CC(C)Oc1ccc(-c2nc(-c3ccccn3)no2)cc1 | 0 (active)
